# PubChem BioAssay AID1159580 (chemical genetic matrix, 2015)
# The whole screen tested about 5,500 compounds, of which about 2,000 (36%) were called active. Inconclusive results (about 18%) are left out. The list shows a part of the results. Values without a mark were called inactive. Rule as the data show it: active = normalized growth mostly below about 0.91 (no sharp cut-off); inconclusive = no clear call, values can overlap the other calls; inactive = mostly above about 0.92.
# Experiment: chemical genetic growth profiling, strain panel (AID 1159580);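 also: tested at 20 µM; growth read once vehicle control cultures reached saturation at 30 °C; 1 = growth at the plate median or of vehicle wells; lower values mean less growth of the strain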
# Conditions: growth OD
smiles,measurement,setting,value
C=C1C(=O)O[C@@H]2C3O[C@]3(C)CC/C=C(\C)CC[C@@H]12 (some centres not stated),normalized growth,"S. cerevisiae deletion strains, locus YJR075W, strain HOC1, hits give low values",0.828 (active)
same,normalized growth,"S. cerevisiae deletion strains, locus YKL009W, strain mrt4, hits give low values",0.913
same,normalized growth,"S. cerevisiae deletion strains, locus YKL068W, hits give low values",0.936 (active)
same,normalized growth,"S. cerevisiae deletion strains, locus YKL085W, strain MDH1 (second series), hits give low values",0.932
same,normalized growth,"S. cerevisiae deletion strains, locus YKL085W, strain MDH1, hits give low values",0.932
same,normalized growth,"S. cerevisiae deletion strains, locus YKL160W, strain elf1, hits give low values",0.946
same,normalized growth,"S. cerevisiae deletion strains, locus YKL190W, strain CNB1, hits give low values",0.796 (active)
same,normalized growth,"S. cerevisiae deletion strains, locus YKR001C, strain vps1, hits give low values",0.544 (active)
same,normalized growth,"S. cerevisiae deletion strains, locus YKR026C, strain gcn3, hits give low values",0.991
same,normalized growth,"S. cerevisiae deletion strains, locus YKR091W, strain srl3, hits give low values",0.99
same,normalized growth,"S. cerevisiae deletion strains, locus YLL001W, strain dnm1, hits give low values",0.968
same,normalized growth,"S. cerevisiae deletion strains, locus YLL026W, hits give low values",0.987
same,normalized growth,"S. cerevisiae deletion strains, locus YLL041C, strain sdh2, hits give low values",0.987
same,normalized growth,"S. cerevisiae deletion strains, locus YLR027C, strain aat2, hits give low values",0.969
same,normalized growth,"S. cerevisiae deletion strains, locus YLR039C, strain RIC1, hits give low values",0.245 (active)
same,normalized growth,"S. cerevisiae deletion strains, locus YLR058C, strain SHM2, hits give low values",0.934
same,normalized growth,"S. cerevisiae deletion strains, locus YLR102C, strain apc9, hits give low values",0.944
same,normalized growth,"S. cerevisiae deletion strains, locus YLR113W, strain HOG1, hits give low values",0.932
same,normalized growth,"S. cerevisiae deletion strains, locus YLR221C, strain rsa3, hits give low values",0.993
same,normalized growth,"S. cerevisiae deletion strains, locus YLR258W, strain gsy2, hits give low values",0.999
same,normalized growth,"S. cerevisiae deletion strains, locus YLR262C, strain YPT6 (second series), hits give low values",0.566 (active)
same,normalized growth,"S. cerevisiae deletion strains, locus YLR262C, strain YPT6, hits give low values",0.193 (active)
same,normalized growth,"S. cerevisiae deletion strains, locus YLR268W, strain sec22, hits give low values",0.68 (active)
same,normalized growth,"S. cerevisiae deletion strains, locus YLR320W, strain mms22, hits give low values",0.893
same,normalized growth,"S. cerevisiae deletion strains, locus YLR330W, strain CHS5, hits give low values",0.849 (active)
same,normalized growth,"S. cerevisiae deletion strains, locus YLR342W, strain FKS1 (second series), hits give low values",0.536 (active)
same,normalized growth,"S. cerevisiae deletion strains, locus YLR342W, strain FKS1, hits give low values",0.94
same,normalized growth,"S. cerevisiae deletion strains, locus YLR357W, strain rsc2, hits give low values",1.08
same,normalized growth,"S. cerevisiae deletion strains, locus YLR370C, strain arc18, hits give low values",0.964
same,normalized growth,"S. cerevisiae deletion strains, locus YLR371W, strain rom2, hits give low values",0.791 (active)
same,normalized growth,"S. cerevisiae deletion strains, locus YLR384C, strain iki3, hits give low values",0.975
same,normalized growth,"S. cerevisiae deletion strains, locus YLR418C, strain cdc73, hits give low values",0.42 (active)
same,normalized growth,"S. cerevisiae deletion strains, locus YML016C, strain PPZ1, hits give low values",0.911 (active)
same,normalized growth,"S. cerevisiae deletion strains, locus YML032C, strain rad52, hits give low values",0.87 (active)
same,normalized growth,"S. cerevisiae deletion strains, locus YML120C, strain ndi1, hits give low values",0.96
same,normalized growth,"S. cerevisiae deletion strains, locus YML124C, strain tub3, hits give low values",0.929 (active)
same,normalized growth,"S. cerevisiae deletion strains, locus YMR058W, strain fet3, hits give low values",0.992
same,normalized growth,"S. cerevisiae deletion strains, locus YMR078C, strain ctf18, hits give low values",0.741 (active)
same,normalized growth,"S. cerevisiae deletion strains, locus YMR125W, strain sto1, hits give low values",0.792 (active)
same,normalized growth,"S. cerevisiae deletion strains, locus YMR129W, hits give low values",0.993
same,normalized growth,"S. cerevisiae deletion strains, locus YMR205C, strain PFK2, hits give low values",0.938
same,normalized growth,"S. cerevisiae deletion strains, locus YMR223W, strain ubp8, hits give low values",0.801 (active)
same,normalized growth,"S. cerevisiae deletion strains, locus YMR231W, strain pep5, hits give low values",0.982
same,normalized growth,"S. cerevisiae deletion strains, locus YMR263W, strain SAP30, hits give low values",0.9
same,normalized growth,"S. cerevisiae deletion strains, locus YMR307W, strain GAS1, hits give low values",0.26 (active)
same,normalized growth,"S. cerevisiae deletion strains, locus YNL067W, strain RPL9B, hits give low values",0.808 (active)
same,normalized growth,"S. cerevisiae deletion strains, locus YNL071W, strain lat1, hits give low values",0.804 (active)
same,normalized growth,"S. cerevisiae deletion strains, locus YNL128W, strain TEP1, hits give low values",0.925
same,normalized growth,"S. cerevisiae deletion strains, locus YNL153C, strain GIM3, hits give low values",0.822 (active)
same,normalized growth,"S. cerevisiae deletion strains, locus YNL183C, strain NPR1, hits give low values",0.952
same,normalized growth,"S. cerevisiae deletion strains, locus YNL209W, strain ssb2, hits give low values",0.979
same,normalized growth,"S. cerevisiae deletion strains, locus YNL233W, strain BNI4, hits give low values",0.763 (active)
same,normalized growth,"S. cerevisiae deletion strains, locus YNL248C, strain rpa49, hits give low values",0.897
same,normalized growth,"S. cerevisiae deletion strains, locus YNL250W, strain rad50, hits give low values",0.933
same,normalized growth,"S. cerevisiae deletion strains, locus YNL271C, strain bni1, hits give low values",0.905 (active)
same,normalized growth,"S. cerevisiae deletion strains, locus YNL298W, strain CLA4, hits give low values",0.878 (active)
same,normalized growth,"S. cerevisiae deletion strains, locus YNL307C, strain MCK1, hits give low values",0.165 (active)
same,normalized growth,"S. cerevisiae deletion strains, locus YNL322C, strain KRE1 (second series), hits give low values",0.981
same,normalized growth,"S. cerevisiae deletion strains, locus YNL322C, strain KRE1, hits give low values",0.861 (active)
same,normalized growth,"S. cerevisiae deletion strains, locus YNR049C, strain mso1, hits give low values",0.997
same,normalized growth,"S. cerevisiae deletion strains, locus YNR052C, strain pop2, hits give low values",0.818 (active)
same,normalized growth,"S. cerevisiae deletion strains, locus YOL006C, strain TOP1, hits give low values",0.547
same,normalized growth,"S. cerevisiae deletion strains, locus YOL012C, strain htz1",0.318
same,normalized growth,"S. cerevisiae deletion strains, locus YOL147C, strain pex11, hits give low values",0.883 (active)
same,normalized growth,"S. cerevisiae deletion strains, locus YOR001W, strain rrp6, hits give low values",1.01
same,normalized growth,"S. cerevisiae deletion strains, locus YOR061W, strain CKA2, hits give low values",0.918
same,normalized growth,"S. cerevisiae deletion strains, locus YOR069W, strain VPS5, hits give low values",0.935
same,normalized growth,"S. cerevisiae deletion strains, locus YOR070C, strain gyp1, hits give low values",0.977
same,normalized growth,"S. cerevisiae deletion strains, locus YOR080W, strain dia2, hits give low values",0.998
same,normalized growth,"S. cerevisiae deletion strains, locus YOR083W, strain WHI5, hits give low values",0.965
same,normalized growth,"S. cerevisiae deletion strains, locus YOR106W, strain vam3, hits give low values",0.955
same,normalized growth,"S. cerevisiae deletion strains, locus YOR136W, strain idh2, hits give low values",0.905 (active)
same,normalized growth,"S. cerevisiae deletion strains, locus YOR144C, strain elg1, hits give low values",0.901 (active)
same,normalized growth,"S. cerevisiae deletion strains, locus YOR184W, strain ser1, hits give low values",0.628 (active)
same,normalized growth,"S. cerevisiae deletion strains, locus YOR231W, strain MKK1, hits give low values",0.977
same,normalized growth,"S. cerevisiae deletion strains, locus YOR265W, strain rbl2, hits give low values",0.978
same,normalized growth,"S. cerevisiae deletion strains, locus YOR270C, strain vph1, hits give low values",0.92
same,normalized growth,"S. cerevisiae deletion strains, locus YOR290C, strain snf2, hits give low values",0.971
same,normalized growth,"S. cerevisiae deletion strains, locus YOR316C, strain cot1, hits give low values",0.93
same,normalized growth,"S. cerevisiae deletion strains, locus YPL051W, strain arl3, hits give low values",0.921
same,normalized growth,"S. cerevisiae deletion strains, locus YPL055C, strain LGE1, hits give low values",0.743 (active)
same,normalized growth,"S. cerevisiae deletion strains, locus YPL078C, strain atp4, hits give low values",0.94
same,normalized growth,"S. cerevisiae deletion strains, locus YPL106C, strain sse1, hits give low values",0.869
same,normalized growth,"S. cerevisiae deletion strains, locus YPL240C, strain hsp82, hits give low values",0.991
same,normalized growth,"S. cerevisiae deletion strains, locus YPL241C, strain CIN2, hits give low values",0.922 (active)
same,normalized growth,"S. cerevisiae deletion strains, locus YPL256C, strain CLN2, hits give low values",0.93
same,normalized growth,"S. cerevisiae deletion strains, locus YPR119W, strain clb2, hits give low values",0.908 (active)
same,normalized growth,"S. cerevisiae deletion strains, locus YPR141C, strain kar3, hits give low values",0.902 (active)
same,normalized growth,"S. cerevisiae deletion strains, locus YPR163C, strain tif3, hits give low values",0.355 (active)
same,normalized growth,"S. cerevisiae deletion strains, locus YPR167C, strain met16, hits give low values",0.932
same,normalized growth,"S. cerevisiae deletion strains, strain wtn01, hits give low values",0.786 (active)
same,normalized growth,"S. cerevisiae strains, strain wild type, hits give low values",0.806 (active)
